A selection: hits, their analogues and other compounds. The true share with any hit is near 5.7%.
hgDAF12 agonist = activates the H. glycines DAF-12 receptor ligand-binding domain. HEK293 GAL4-hgDAF12 UAS-luciferase reporter, agonist luminescence; normalized to butyrate control. activation, % at 6.8 µM. 370,000 compounds, 1.8% hits. AID 687014;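 active means activation above a cutoff set at the mean of all screened compounds plus 3 SD, cut at about 10% in these data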;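 further: 0% = DMSO wells and 100% = sodium butyrate wells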
DAX1 inh-1 = inhibitors of DAX1 repression of SF-1 activated StAR promoter; HEK293T StAR-luciferase reporter, SF-1/DAX-1 repression relief; inhibition, % at 6.8 µM; 370,000 compounds, 1.1% hits;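 active means inhibition above the mean over all tested compounds plus 3 SD, cut at about 3.6% in these data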;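 further: 0% = DAX-1 cells with DMSO and 100% = cells lacking DAX-1 with DMSO; higher inhibition means more luminescence from relief of DAX-1 repression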
ssDAF-12 act = S. stercoralis DAF-12 activation, primary screen | HEK293 ssDAF-12/GRIP1 lit1-tk-luc reporter, luminescence; % of 3 µM dafachronic acid response | activation, % at 6.8 µM | 370,000 compounds, 1% hits;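 active means activation above the mean over all tested compounds plus 3 SD, cut at about 0.9% in these data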;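 further: 0% = DMSO-only wells and 100% = 3 µM delta7-dafachronic acid wells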
DAX1 inh-2 = NR0B1 (DAX1) inhibition; P51843; HEK293 Gal4-DAX1 luciferase reporter, luminescence; inhibition, % at 6.75 µM; 340,000 compounds, 0.99% hits; AID 504766;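 active means inhibition above the mean over all tested compounds plus 3 SD, cut at about 4.2% in these data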;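 further: 0% = DAX1-transfected cells with DMSO and 100% = empty-vector control cells with DMSO; inhibition shows as a rise in luminescence from relieved DAX1 repression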
hcDAF-12 act = activates DAF-12 receptor from parasite H. contortus. HEK293 hcDAF-12 lit1-tk-luc reporter, luminescence; 0% DMSO, 100% Δ7-dafachronic acid. activation, % at 6.8 µM. 370,000 compounds, 1.4% hits;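 active means activation above the mean of all tested compounds plus 3 SD, cut at about 5.5% in these data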;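 further: 100% = response to 3 µM Δ7-dafachronic acid high control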
AHR activator = activators of human aryl hydrocarbon receptor | P35869 | AHR-responsive luciferase reporter cells, luminescence | activation, % at 5 µM | 320,000 compounds, 2.5% hits | AID 2796; in the data active means activation above about 47%;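 further: 0% = vehicle wells and 100% = reference agonist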
Target sequence (P35869 whole entry, looked up): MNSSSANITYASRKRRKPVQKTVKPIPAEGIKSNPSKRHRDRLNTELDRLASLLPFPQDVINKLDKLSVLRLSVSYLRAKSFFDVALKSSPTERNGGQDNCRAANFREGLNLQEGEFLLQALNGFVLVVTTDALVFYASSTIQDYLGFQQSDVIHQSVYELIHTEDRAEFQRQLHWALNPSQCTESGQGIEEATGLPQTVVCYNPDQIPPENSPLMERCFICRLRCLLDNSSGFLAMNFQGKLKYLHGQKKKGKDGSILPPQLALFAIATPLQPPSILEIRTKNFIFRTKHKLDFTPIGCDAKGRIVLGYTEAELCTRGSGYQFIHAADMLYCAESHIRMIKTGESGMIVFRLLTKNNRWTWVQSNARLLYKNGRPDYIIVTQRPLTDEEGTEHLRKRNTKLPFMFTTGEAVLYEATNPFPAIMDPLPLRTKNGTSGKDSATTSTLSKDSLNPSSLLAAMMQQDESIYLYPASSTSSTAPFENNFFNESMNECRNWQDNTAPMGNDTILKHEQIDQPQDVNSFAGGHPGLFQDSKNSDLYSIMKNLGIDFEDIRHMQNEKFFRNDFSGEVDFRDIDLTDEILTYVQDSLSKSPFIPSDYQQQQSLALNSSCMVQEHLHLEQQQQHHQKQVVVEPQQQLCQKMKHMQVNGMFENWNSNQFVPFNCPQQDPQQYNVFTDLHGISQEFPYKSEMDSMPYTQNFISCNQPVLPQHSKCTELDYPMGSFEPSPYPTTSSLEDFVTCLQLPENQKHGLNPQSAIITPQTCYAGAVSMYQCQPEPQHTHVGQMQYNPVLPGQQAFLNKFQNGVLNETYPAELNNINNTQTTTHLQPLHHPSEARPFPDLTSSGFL
* = called active by the depositor; nt = no result shown; ! = a repeat was not active.

SMILES | hgDAF12 agonist | DAX1 inh-1 | ssDAF-12 act | DAX1 inh-2 | hcDAF-12 act | AHR activator
CCCc1nn2c(N)c(/C=C3\C=Nc4ccccc43)c(=O)nc2s1 | -1 | 0 | -1 | 0 | 2 | 0
COc1cc(/C=C(\C#N)c2nc3ccc(C)cc3[nH]2)c([N+](=O)[O-])cc1OC | 0 | -2 | -1 | -1 | 0 | 66*
C=CCC1(CC=C)CCCN1C(=O)c1cc(COc2ccc(F)c(F)c2)on1 | -2 | 0 | -1 | 0 | -1 | 5
COc1cc(/C=N/N(C)c2ccccc2)cc(Cl)c1O | 9 | -1 | -1 | 0 | 3 | 52*
COCCNC(=O)CSc1nc2ccc(N3CCOCC3)cc2c(=O)n1CCc1ccccc1 | 1 | 0 | -2 | 0 | 3 | 73*
Cn1c(=O)n(C)c2cc(/C=N/NC(=O)c3ccc(Cl)cc3)ccc21 | 1 | 0 | -1 | 4.6* | 0 | 6
O=[N+]([O-])c1ccc2cc[nH]c2c1 | -1 | 0 | -2 | -1 | 0 | nt
O=C(c1ccc2c(c1)OCCCO2)c1cccs1 | 10* | 3 | 0 | 2 | 5 | 4
CCOc1ccc2oc(C(=O)Nc3ccc(C)cn3)c(C)c2c1 | 7 | 1 | 0 | 1 | 4 | nt
NC(=O)N=Nc1c(O)[nH]c2c(Br)cc(Br)cc12 | nt | nt | nt | nt | nt | 50*
Oc1[nH]c2ccccc2c1C=NCC1CCCO1 (centres undefined) | 5 | 0 | -1 | 0 | 6.5* | 6
CCCCc1ccc(C(=O)NC(C(=O)O)C(C)C)cc1 (centres undefined) | 2 | 1 | 0 | 2 | -2 | -3
COCCNC(=O)[C@]1(C#N)CC(=O)N(C)[C@@H]1c1ccccc1 | 5 | -1 | -1 | nt | -1 | nt
COc1ccc2[nH]c(C)c(C(=O)CN3CC(C)OC(C)C3)c2c1 (centres undefined) | 2 | -1 | -1 | 1 | 1 | 15
Cc1cc(NC(=O)OC(C)(C)C)c(-n2nnnc2C(C(=O)c2ccc3c(c2)OCO3)N2CCN(c3ccccn3)CC2)cc1C (centres undefined) | 0 | 0 | -1 | nt | -1 | nt
COCCN(C(=S)Nc1ccc(OC)cc1)C(C)c1cccs1 (centres undefined) | 1 | 0 | -1 | 0 | 3 | 2
Cn1c(N)c(N=Cc2ccccc2)c(=O)n(C)c1=O | 0 | -1 | -1 | 1 | 0 | nt
CC1=C(C(=O)NC2CCCCC2C)C2(CCC(C)CC2)OC1=O (centres undefined) | -3 | 0 | -2 | 0 | 1 | -3
C=CCc1c(C)nc(-c2ccccc2)nc1Nc1ccc(O)cc1 | -1 | -1 | -1 | 0 | -2 | 21
Cn1c(CNC(=O)c2ccccc2F)cc2ccccc21 | 1 | 0 | -1 | 1 | 4 | 50*
O=C(NCCc1ccccc1)C1CCN(C(=O)c2ccc([N+](=O)[O-])cc2)CC1 | 5 | -1 | 0.9* | 0 | 1 | 0
CCCC(C)NS(=O)(=O)c1ccc(OC)c(C)c1 (centres undefined) | 1 | 0 | -1 | 1 | -2 | 0
COc1ccc(CNC(=O)c2cccc(N3CCCC3=O)c2)cc1 | 2 | 0 | 1.2* | 0 | -2 | 0
NS(=O)(=O)c1ccc(CNC(=O)c2ccccn2)cc1 | 0 | 1 | -1 | 1 | 0 | 4
C#CCNC(=O)c1cnn(-c2ccccc2)c1N | 2 | 0 | -1 | nt | -1 | nt
SMILES | hgDAF12 agonist | DAX1 inh-1 | ssDAF-12 act | DAX1 inh-2 | hcDAF-12 act | AHR activator
O=C(O)c1cccc2c1C(=O)c1cccc3snc-2c13 | -1 | 0 | -2 | 0 | 1 | 4
[O-]c1n[n+](-c2ccc(Cl)cc2Cl)cc2ccccc12 | -1 | 0 | -1 | 4.4* | -1 | 18
Brc1ccc(-c2nnc(-c3ccc4c(c3)OCO4)o2)o1 | 9 | 2 | -1 | 1 | 0 | -1
O=C(CSc1nc(=O)n2ccccc2n1)Nc1cccc2ccccc12 | 2 | 1 | 1.0* | 1 | 2 | 17
COC(=O)c1[nH]c2cc(OC)c(OC)cc2c1NC(=O)c1cccc(OC)c1 | -4 | -2 | -1 | -1 | 0 | 62*
C[N+](C)(C)CCOC(=O)CCC(=O)OCC[N+](C)(C)C | 11*! | 1 | -1 | 0 | -1 | -1
Cc1cccc(C)c1NC(=O)C(c1cccc([N+](=O)[O-])c1)N(C)C(=O)c1ccccn1 (centres undefined) | -2 | -1 | 1.0* | 0 | -1 | -3
O=C(NCCN1CCOCC1)c1cc(-c2ccc(Br)cc2)on1 | 0 | 0 | -1 | 1 | 0 | 8
CC(C)(C)S(=O)(=O)c1cnc2c(-c3ccsc3)cnn2c1N | -1 | -1 | -1 | 3 | 1 | 12
S=C(NCc1ccccc1)Nc1ccc(Oc2ccccc2)cc1 | 1 | -1 | -1 | -1 | -1 | 74*
Fc1c(F)c(F)c(N/N=C/c2c[nH]c3ccccc23)c(F)c1F | -2 | 0 | -1 | 0 | 6.3* | 34
COc1cccc(/C=C/C(=O)OCC(=O)N2c3ccccc3CC2C)c1OC (centres undefined) | 0 | -1 | -1 | -1 | -1 | nt
O=C(O)c1cccc(S(=O)(=O)NCCc2ccccc2)c1 | -3 | 0 | -1 | -1 | 0 | 1
CCOc1ccccc1NC(=O)NC(C)c1ccc2c(c1)OCO2 (centres undefined) | 3 | -1 | -1 | 2 | 0 | 58*
Cn1c2ccc(Br)cc2c2nnc(SCC(=O)O)nc21 | 3 | 0 | 1 | 1 | 5.7* | 54*
CSCc1ccc(C(=O)NCCSc2ccc(Br)cc2)cc1 | 6 | 4.1* | -1 | 0 | 5 | 15
O=C(Nc1ccccc1)Nc1cccc(-c2cn3cccnc3n2)c1 | 2 | -1 | -2 | -1 | -2 | 10
CC(=O)Cn1ncc(Br)c(Br)c1=O | 0 | -1 | -2 | 6.6* | 0 | nt
O=C(Nc1cc(=O)[nH]c2nc(-c3ccc(Cl)cc3)nn12)c1ccccc1 | nt | nt | nt | nt | nt | 4
O=C(CCC(=O)NC1CCN(Cc2ccccc2)CC1)NCc1ccco1 | 0 | 1 | -1 | 0 | 2 | 1
CCOc1ccc(OCC)c(NC(=O)CSc2nnnn2CC)c1 | 0 | 0 | -1 | 4.3* | -2 | 12
Cc1ccc2c(c1)c(N=Nc1ccc([N+](=O)[O-])cc1)c(O)n2C | 0 | 0 | 0 | 1 | 6.0* | 35
CC(=O)Nc1cc2c(cc1Br)-c1ccccc1C2 | 11* | 2 | 0 | 1 | 6.2* | nt

Bioassay records as filed in PubChem BioAssay.
